# Calls of active or inactive are those of the source.
# Legend:
# [1] = target: Albumin (Bos taurus) (UniProt P02769); assay: bovine serum albumin binders on microarray, profiling panel, artefact control for SMM control protein annotation, biochemical, small-molecule microarray, Alexa647 label, 635/667 nm fluorescence (AID 1118); settings: BSA-A647 binding, fluorescence 635 nm, higher = more signal;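 note: score merges 667 nm emission intensity and signal-to-noise per printed compound spot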
# [2] = small-molecule microarray binders of probe aXIP, primary screen, biochemical, NeuroSMM set, 635/667 nm fluorescence (AID 1119); settings: higher = more signal, called active from +8 up or from −8 down;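 note: probe is the protein aXip251-270 applied at 1 µg/mL to compound-printed slides; binding of probe to printed compounds measured as 667 nm fluorescence plus signal to noise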
# [3] = small-molecule binders of probe aNOTCH3, primary screen, biochemical, small-molecule microarray, 635/667 nm fluorescence (AID 1120); settings: higher = more signal;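 note: probe is a biotin-tagged antibody raised against NOTCH3 rather than NOTCH3 protein; score merges spot fluorescence near 667 nm with spot signal to noise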
# [4] = small-molecule binders of probe aNOTCH2, primary screen, biochemical, small-molecule microarray, 635/667 nm fluorescence (AID 1121); settings: higher = more signal;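 note: score merges feature fluorescence read at 667 nm with its signal to noise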
# [5] = target: Carbonic anhydrase 2 (Homo sapiens) (UniProt P00918); assay: CAII small-molecule binders, profiling panel, biochemical, small-molecule microarray, Alexa647-labelled CAII (AID 1122); settings: CAII-A647 binding fluorescence, higher = more signal
# [6] = COS7 lysate on small-molecule microarray, probe aHis, 635 nm (AID 1123); settings: COS7 cell lysate, fluorescence, higher = more signal;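 note: z-score combines 667nm fluorescence intensity with signal-to-noise per printed compound spot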
# [7] = compound binding in COS7 lysate, probe aLAP1, primary screen, cell lysate, small-molecule microarray (AID 1124); settings: probe aLAP1, fluorescence, higher = more signal;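 note: lysate comes from COS7 cells expressing LAP1 and is applied at 0.3 µg/mL; score merges spot fluorescence near 667 nm with signal-to-noise over triplicate slides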
# [8] = tested on: Sam68 (KHDRBS1); assay: Sam68 small-molecule binders, primary screen, biochemical, small-molecule microarray, 635 nm fluorescence (AID 1125); settings: small-molecule microarray binding, higher = more signal;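 note: score merges 667 nm channel intensity with signal to noise over triplicate slides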
# [9] = tested on: Chordin-like protein 2 (CHRDL2); assay: CHRDL2 small-molecule binders, primary screen, biochemical, small-molecule microarray, 635 nm fluorescence (AID 1126); settings: small-molecule microarray binding, fluorescence 635 nm; higher = more signal;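 note: printed compound slides probed with Chrdl2 protein at 4 µg/mL for 1 h at 4 C; score merges 667 nm emission intensity with signal to noise over three replicate slides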
# [10] = target: Concanavalin-A (Canavalia ensiformis) (UniProt P02866); assay: ConA small-molecule binders, primary screen, artefact control for SMM control protein annotation, biochemical, small-molecule microarray, Alexa647 label, 635 nm (AID 1127); settings: ConA-A647 binding fluorescence, higher = more signal;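 note: z combines 667 nm emission intensity with signal-to-noise across three replicate slides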
# [11] = anti-His antibody binders, primary screen, artefact control for SMM control protein annotation, biochemical, small-molecule microarray, 635 nm fluorescence (AID 1128); settings: anti-His Alexa647 antibody binding, higher = more signal;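 note: score merges feature fluorescence with signal-to-noise for each printed compound spot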
# [12] = tested on: Human papillomavirus type 1a E7 protein (residues 1-88); assay: HPV1a E7 small-molecule binders, primary screen, biochemical, small-molecule microarray, residues 1-88, 635 nm (AID 1129); settings: small-molecule microarray binding, fluorescence 635 nm; higher = more signal
# [13] = target: Focal adhesion kinase 1 (Homo sapiens) (UniProt Q05397); assay: small-molecule microarray binders of FAK, primary screen, biochemical, 635/667 nm fluorescence, BSA, DTT (AID 1130); settings: PTK2 binding, 635 nm fluorescence, higher = more signal;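 note: composite of spot emission at 667 nm and signal to noise over triplicate slides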
# [14] = tested on: Fibrinogen (Alexa647-labelled); assay: fibrinogen binders on compound microarrays, profiling panel, artefact control for SMM control-protein annotation, biochemical, small-molecule microarray, 635/667 nm fluorescence (AID 1131); settings: fibrinogen-A647 binding fluorescence, higher = more signal;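 note: z-score merges 667 nm fluorescence with per-spot signal-to-noise over triplicate slides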
# [15] = target: Follistatin (Homo sapiens) (UniProt P19883); assay: follistatin binders on small-molecule microarrays, primary screen, biochemical, small-molecule microarray, 635/667 nm fluorescence (AID 1132); settings: FST binding, 635 nm fluorescence, higher = more signal
# [16] = target: Fibroblast growth factor 2 (Homo sapiens) (UniProt P09038); assay: FGF2 binders on small-molecule microarrays, primary screen, biochemical, small-molecule microarray, 635/667 nm fluorescence (AID 1133); settings: small-molecule microarray binding, FGF2, fluorescence 635/667; higher = more signal
# [17] = mitochondrial membrane potential change in A549 cells, profiling panel, cell-based, JC-1 fluorescence, basal, 24 h, 100 nL (AID 1138); settings: higher = more signal;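 note: A549 lung adenocarcinoma cells under basal conditions with no added stimulus; test concentration not given here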
# [18] = tested on: Lefty1; assay: Lefty1 binders on small-molecule microarrays, primary screen, biochemical, small-molecule microarray, 635/667 nm fluorescence (AID 1139); settings: small-molecule microarray binding, fluorescence 635/667; higher = more signal
# [19] = tested on: wheat germ agglutinin (Triticum aestivum), Alexa647-labelled; assay: wheat germ agglutinin binders on compound microarrays, profiling panel, artefact control for SMM control-protein annotation, biochemical, small-molecule microarray, 635/667 nm fluorescence (AID 1140); settings: WGA-A647 binding, 635 nm fluorescence, higher = more signal;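 note: score merges 667 nm feature emission with signal to noise over triplicate slides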
# [20] = target: Luciferin 4-monooxygenase (Photinus pyralis) (UniProt P08659); assay: firefly luciferase enzyme inhibitors, primary screen, biochemical, luminescence, purified enzyme, 2006 set (AID 1141); settings: SteadyGlo luminescence, 30 min, higher = more signal, called active from +8 up or from −8 down;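 note: cell-free assay with purified firefly luciferase at 100 ng per well in PBS; test concentration not given here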
# Sequence of Luciferin 4-monooxygenase (Photinus pyralis) (P08659 whole entry, looked up): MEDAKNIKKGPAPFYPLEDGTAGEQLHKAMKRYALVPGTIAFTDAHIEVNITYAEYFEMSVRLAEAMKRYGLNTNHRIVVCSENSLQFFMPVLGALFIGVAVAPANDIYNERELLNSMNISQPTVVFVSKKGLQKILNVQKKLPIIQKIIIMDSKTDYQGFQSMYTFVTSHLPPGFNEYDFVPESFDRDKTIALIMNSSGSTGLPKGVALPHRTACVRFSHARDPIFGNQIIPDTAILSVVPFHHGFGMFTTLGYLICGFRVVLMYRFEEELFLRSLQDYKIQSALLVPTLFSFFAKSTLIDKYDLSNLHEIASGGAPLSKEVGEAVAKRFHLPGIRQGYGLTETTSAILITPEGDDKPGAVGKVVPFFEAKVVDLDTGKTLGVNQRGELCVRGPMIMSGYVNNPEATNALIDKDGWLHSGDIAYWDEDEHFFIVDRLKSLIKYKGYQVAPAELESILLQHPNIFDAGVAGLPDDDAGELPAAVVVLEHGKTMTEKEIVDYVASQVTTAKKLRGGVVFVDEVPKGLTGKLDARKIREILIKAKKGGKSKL
# Sequence of Fibroblast growth factor 2 (Homo sapiens) (P09038 whole entry, looked up): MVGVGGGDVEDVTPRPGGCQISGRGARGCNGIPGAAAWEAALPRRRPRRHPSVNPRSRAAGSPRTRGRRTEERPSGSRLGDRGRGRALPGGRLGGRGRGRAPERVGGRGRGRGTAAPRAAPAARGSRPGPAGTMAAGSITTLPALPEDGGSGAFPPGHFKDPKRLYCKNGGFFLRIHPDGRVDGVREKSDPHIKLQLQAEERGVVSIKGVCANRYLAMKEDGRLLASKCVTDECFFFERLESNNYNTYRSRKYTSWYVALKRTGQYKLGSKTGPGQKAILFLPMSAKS
# Sequence of Concanavalin-A (Canavalia ensiformis) (P02866 whole entry, looked up): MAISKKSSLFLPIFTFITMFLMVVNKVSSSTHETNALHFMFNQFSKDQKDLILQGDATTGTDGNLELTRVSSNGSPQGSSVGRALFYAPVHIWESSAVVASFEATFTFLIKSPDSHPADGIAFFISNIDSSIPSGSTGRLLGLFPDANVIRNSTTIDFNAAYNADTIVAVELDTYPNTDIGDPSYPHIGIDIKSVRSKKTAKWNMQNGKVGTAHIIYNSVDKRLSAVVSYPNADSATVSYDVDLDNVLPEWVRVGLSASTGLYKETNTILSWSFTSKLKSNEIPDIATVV
# Sequence of Albumin (Bos taurus) (P02769 whole entry, looked up): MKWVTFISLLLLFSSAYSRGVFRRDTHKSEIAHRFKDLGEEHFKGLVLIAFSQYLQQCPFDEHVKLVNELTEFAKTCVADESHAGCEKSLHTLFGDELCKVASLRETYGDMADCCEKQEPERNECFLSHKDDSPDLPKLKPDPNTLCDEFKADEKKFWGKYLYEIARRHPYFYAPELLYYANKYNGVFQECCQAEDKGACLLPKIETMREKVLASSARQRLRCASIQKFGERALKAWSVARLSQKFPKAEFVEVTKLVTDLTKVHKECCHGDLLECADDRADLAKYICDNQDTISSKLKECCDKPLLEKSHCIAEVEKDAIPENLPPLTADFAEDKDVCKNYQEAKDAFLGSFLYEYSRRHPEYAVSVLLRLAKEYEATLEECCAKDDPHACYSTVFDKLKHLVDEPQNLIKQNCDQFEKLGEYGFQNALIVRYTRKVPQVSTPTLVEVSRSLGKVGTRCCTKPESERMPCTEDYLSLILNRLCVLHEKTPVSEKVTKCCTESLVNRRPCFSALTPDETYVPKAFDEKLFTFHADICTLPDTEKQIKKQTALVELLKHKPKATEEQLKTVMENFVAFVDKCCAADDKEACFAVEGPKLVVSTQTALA
# Sequence of Follistatin (Homo sapiens) (P19883 whole entry, looked up): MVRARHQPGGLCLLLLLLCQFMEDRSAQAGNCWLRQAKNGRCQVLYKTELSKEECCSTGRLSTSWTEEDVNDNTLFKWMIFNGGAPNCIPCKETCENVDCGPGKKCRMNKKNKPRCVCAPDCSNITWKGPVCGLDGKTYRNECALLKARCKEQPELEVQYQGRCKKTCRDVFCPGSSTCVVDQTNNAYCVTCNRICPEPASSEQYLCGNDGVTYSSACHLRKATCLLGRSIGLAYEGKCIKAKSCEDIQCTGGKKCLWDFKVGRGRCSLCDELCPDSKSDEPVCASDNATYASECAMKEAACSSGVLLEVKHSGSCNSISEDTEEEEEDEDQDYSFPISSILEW
# Sequence of Focal adhesion kinase 1 (Homo sapiens) (Q05397 whole entry, looked up): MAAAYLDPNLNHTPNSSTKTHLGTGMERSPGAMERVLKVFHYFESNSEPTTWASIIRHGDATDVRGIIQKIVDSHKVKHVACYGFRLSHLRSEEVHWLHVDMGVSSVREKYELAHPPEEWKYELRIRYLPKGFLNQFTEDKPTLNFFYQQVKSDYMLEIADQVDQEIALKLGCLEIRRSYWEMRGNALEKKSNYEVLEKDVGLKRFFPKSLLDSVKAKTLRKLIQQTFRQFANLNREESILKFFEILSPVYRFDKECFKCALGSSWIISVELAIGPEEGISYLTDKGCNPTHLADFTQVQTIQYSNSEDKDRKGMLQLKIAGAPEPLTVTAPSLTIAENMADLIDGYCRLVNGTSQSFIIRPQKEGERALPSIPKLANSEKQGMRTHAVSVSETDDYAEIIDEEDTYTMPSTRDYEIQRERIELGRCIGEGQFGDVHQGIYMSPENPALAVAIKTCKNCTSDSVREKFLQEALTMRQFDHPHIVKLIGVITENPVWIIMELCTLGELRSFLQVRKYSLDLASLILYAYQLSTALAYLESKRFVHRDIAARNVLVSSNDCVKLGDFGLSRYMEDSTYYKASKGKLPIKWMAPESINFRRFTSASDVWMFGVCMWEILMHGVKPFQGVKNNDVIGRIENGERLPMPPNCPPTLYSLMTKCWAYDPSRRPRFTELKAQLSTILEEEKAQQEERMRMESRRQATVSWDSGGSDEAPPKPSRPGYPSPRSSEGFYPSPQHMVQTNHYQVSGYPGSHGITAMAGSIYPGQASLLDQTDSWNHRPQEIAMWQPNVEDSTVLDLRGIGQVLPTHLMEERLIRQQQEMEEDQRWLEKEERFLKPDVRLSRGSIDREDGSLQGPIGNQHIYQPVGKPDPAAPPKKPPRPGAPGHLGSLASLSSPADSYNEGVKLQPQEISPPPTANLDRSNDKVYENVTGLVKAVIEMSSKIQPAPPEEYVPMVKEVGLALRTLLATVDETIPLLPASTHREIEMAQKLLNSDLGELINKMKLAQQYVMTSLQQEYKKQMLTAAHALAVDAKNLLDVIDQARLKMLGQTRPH
SMILES,composite z-score [1],composite Z-score [2],composite z-score [3],composite z-score [4],composite z-score [5],composite z-score [6],composite z-score [7],composite z-score [8],composite z-score [9],composite z-score [10],composite z-score [11],composite z-score [12],composite z-score [13],composite z-score [14],composite z-score [15],composite z-score [16],z-score [17],composite z-score [18],composite z-score [19],z-score [20]
Cc1ccc(NN2C(C(O)c3c(F)cccc3Cl)C=CC3C(=O)N(C4CCCCC4)C(=O)C32)cc1 (stereo not given),0.979,0.788 (inactive),0.102,0.174,0.489,2.38,-0.0134,1.25,-0.804,1.19,1.5,1.2,0.601,1.04,0.842,-0.413,1.19,-0.209,1.26,0.289 (inactive)
NC(=O)NCC#Cc1ccc2c(c1)[C@]1(C(=O)N2)[C@H](C(=O)N2CCN(c3ncccn3)CC2)[C@H]2C(=O)O[C@H](c3ccccc3)[C@H](c3ccccc3)N2[C@@H]1c1ccc(O)cc1,0.151,0.953 (inactive),0.856,-0.0149,0.304,0.817,0.102,1.2,0.864,0.721,1.43,1.14,0.244,0.768,1.37,1.3,-0.982,0.36,0.542,-0.598 (inactive)
COCCOC(=O)N1C(=O)[C@@]2(c3cc(C#CC4=CCCCC4)ccc31)[C@H](c1ccccc1OCCO)N1[C@H](c3ccccc3)[C@H](c3ccccc3)OC(=O)[C@H]1[C@@H]2C(=O)N1CCN(c2ncccn2)CC1,0.326,-0.17 (inactive),0.212,-0.154,0.214,0.634,0.297,1.06,0.374,1.06,0.624,1.15,0.732,0.635,0.76,0.779,-1.05,0.772,0.343,-1.47 (inactive)
CCN(CC)c1ccc(N2CC=CC34O[C@@H]5/C=C\CCCOC(=O)C5[C@H]3C(=O)N(C(C)CO)[C@@H]4C2=O)cc1 (stereo not given in full),0.288,-0.463 (inactive),-0.0647,-0.0862,0.732,0.121,0.248,0.11,0.259,-0.529,-0.556,-0.107,-0.294,-0.158,0.077,0.305,1.18,-0.0464,-0.0344,-1.38 (inactive)
COC(=O)[C@@H]1N=C(c2ccc(OCCCO)cc2)O[C@@H]1C,-0.867,-0.385 (inactive),0.0893,-0.082,-0.153,-0.223,0.905,0.973,-0.155,0.0255,0.217,0.0927,0.517,-0.323,1.17,0.936,0.669,0.516,-0.257,-13.8 (active)
CCCNC(=O)[C@@H]1c2ccccc2C(=O)N(Cc2ccc(OC(F)(F)F)cc2)[C@H]1c1ccc(CO)cc1,0.27,-0.123 (inactive),-0.0288,-0.0326,0.158,0.677,-0.374,0.416,0.102,0.0505,0.0772,0.907,-0.0662,0.368,0.887,0.908,1.93,-0.0534,0.0988,0.283 (inactive)
[N-]=[N+]=Nc1ccccc1C[C@@]1(C(N)=O)N=C(c2ccc(OCCCO)cc2)O[C@@H]1c1ccccc1N=[N+]=[N-],1.01,0.127 (inactive),0.0059,0.0342,0.441,1.34,-0.0264,0.666,-0.359,0.716,1.76,1.23,0.0444,0.637,0.062,-0.0354,-0.498,-0.37,0.0911,-4.2 (inactive)
CC(C)[Si](C#C[Si](C(C)C)(C(C)C)C(C)C)(O[C@H](c1ccccc1)c1cn(Cc2ccccc2)nn1)C(C)C,-0.0062,-0.058 (inactive),0.143,-0.146,0.237,-0.366,-0.0307,1.02,0.511,0.135,0.259,0.733,0.23,0.436,0.532,0.2,0.238,0.635,0.212,0.87 (inactive)
CCOC(=O)C[C@H]1[C@H](OC(=O)Cc2ccc3c(c2)OCO3)[C@@H](NC(=O)c2ccc3ccccc3n2)c2cc(OCCCO)ccc2N1C(=O)c1ccccc1,-0.233,0.221 (inactive),-0.124,-0.18,0.0645,0.109,-0.115,0.416,0.528,0.321,-0.0867,0.381,-0.0076,0.364,0.803,0.902,2.23,0.755,0.326,-0.992 (inactive)
C=CCNC(=O)[C@@H]1[C@H]2C(=O)O[C@H](c3ccccc3)[C@H](c3ccccc3)N2[C@H](c2ccccc2OCCO)[C@@]12C(=O)N(C(=O)OCCOC)c1ccc(C#CC3(O)CCCCCC3)cc12,0.351,0.0141 (inactive),0.11,-0.0708,0.354,2.15,0.618,1.29,0.755,1.07,0.713,1.22,0.894,0.905,1.34,0.924,-1.2,0.988,0.323,0.558 (inactive)
COCCOC(=O)N1C(=O)[C@@]2(c3cc(C#CCNC(N)=O)ccc31)[C@H](C(N)=O)[C@H]1C(=O)O[C@H](c3ccccc3)[C@H](c3ccccc3)N1[C@@H]2c1ccccc1OCCO,0.222,-0.327 (inactive),0.133,0.0065,0.3,1.4,0.521,1.05,0.743,1.06,0.193,0.956,0.538,0.834,1.38,1.5,-1.17,0.684,0.403,-1.07 (inactive)

# — PubChem BioAssay
